Results as given in the supplement of paper PMC11732987, “Enantioselective OTUD7B fragment discovery through chemoproteomics screening and high-throughput optimisation” (Communications Chemistry, 2025).

Key:
Assay in all cases: log2 ratio of Biotin-Ahx-Ub-VS probe labelling (fragment/DMSO); higher = less target engagement (more negative = stronger competition), active = hit call of the paper (q ≤ 0.05, log2 ratio ≤ -1)
Conditions in all cases: compound concentration: 200 uM; treatment time: 3 h
USP34 = USP34 (UniProt Q70CQ2)
Summary of the method: (§1)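 HEK293T lysate, 495 µg per sample in Tris/CHAPS/IGEPAL buffer with protease inhibitors, was treated in triplicate with fragment at 200 µM or vehicle for 3 h and then with Biotin-Ahx-Ub-VS at 0.5 µM final for 1 h. Labelled DUBs were NeutrAvidin-enriched, digested with LysC and trypsin, and run by diaPASEF LC-MS/MS. Spectronaut label-free quantities were global-median-normalised, and values are average log2 fragment/vehicle ratios by unpaired t-test on proteins with ≥2 unique peptides.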

USP36 = target: T1, USP36 (UniProt Q9P275)
T1 sequence (whole entry): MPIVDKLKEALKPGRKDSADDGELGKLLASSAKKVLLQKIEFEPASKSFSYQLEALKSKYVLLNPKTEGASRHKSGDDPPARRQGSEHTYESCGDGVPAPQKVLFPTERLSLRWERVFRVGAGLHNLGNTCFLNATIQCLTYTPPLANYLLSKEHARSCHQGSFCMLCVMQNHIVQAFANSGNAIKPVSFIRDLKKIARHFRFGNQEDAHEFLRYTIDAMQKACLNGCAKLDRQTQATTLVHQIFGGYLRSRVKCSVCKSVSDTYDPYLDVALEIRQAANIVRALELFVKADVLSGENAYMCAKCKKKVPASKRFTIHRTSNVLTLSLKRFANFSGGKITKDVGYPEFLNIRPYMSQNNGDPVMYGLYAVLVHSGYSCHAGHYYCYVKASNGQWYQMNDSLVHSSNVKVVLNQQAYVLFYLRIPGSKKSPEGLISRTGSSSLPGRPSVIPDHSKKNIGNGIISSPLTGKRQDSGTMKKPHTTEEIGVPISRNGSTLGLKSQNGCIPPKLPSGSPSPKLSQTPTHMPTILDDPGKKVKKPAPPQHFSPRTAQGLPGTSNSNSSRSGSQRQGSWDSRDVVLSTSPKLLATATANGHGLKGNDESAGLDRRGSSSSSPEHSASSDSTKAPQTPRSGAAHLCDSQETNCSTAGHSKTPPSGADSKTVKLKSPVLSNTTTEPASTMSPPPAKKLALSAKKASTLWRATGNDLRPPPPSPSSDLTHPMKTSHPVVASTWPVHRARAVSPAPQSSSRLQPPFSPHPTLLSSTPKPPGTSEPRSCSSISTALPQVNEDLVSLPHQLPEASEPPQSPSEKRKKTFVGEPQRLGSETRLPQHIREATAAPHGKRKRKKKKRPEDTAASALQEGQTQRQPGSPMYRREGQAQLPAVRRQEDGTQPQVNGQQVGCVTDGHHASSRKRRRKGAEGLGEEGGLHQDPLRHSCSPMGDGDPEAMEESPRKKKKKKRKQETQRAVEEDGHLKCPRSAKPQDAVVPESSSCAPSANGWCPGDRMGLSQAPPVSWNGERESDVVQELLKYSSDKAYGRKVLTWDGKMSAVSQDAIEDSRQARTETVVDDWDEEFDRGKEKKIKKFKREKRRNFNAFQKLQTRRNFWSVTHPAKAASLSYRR
Summary of the method: as §1

USP38 = target: T2, USP38 (UniProt Q8NB14)
T2 sequence (whole entry): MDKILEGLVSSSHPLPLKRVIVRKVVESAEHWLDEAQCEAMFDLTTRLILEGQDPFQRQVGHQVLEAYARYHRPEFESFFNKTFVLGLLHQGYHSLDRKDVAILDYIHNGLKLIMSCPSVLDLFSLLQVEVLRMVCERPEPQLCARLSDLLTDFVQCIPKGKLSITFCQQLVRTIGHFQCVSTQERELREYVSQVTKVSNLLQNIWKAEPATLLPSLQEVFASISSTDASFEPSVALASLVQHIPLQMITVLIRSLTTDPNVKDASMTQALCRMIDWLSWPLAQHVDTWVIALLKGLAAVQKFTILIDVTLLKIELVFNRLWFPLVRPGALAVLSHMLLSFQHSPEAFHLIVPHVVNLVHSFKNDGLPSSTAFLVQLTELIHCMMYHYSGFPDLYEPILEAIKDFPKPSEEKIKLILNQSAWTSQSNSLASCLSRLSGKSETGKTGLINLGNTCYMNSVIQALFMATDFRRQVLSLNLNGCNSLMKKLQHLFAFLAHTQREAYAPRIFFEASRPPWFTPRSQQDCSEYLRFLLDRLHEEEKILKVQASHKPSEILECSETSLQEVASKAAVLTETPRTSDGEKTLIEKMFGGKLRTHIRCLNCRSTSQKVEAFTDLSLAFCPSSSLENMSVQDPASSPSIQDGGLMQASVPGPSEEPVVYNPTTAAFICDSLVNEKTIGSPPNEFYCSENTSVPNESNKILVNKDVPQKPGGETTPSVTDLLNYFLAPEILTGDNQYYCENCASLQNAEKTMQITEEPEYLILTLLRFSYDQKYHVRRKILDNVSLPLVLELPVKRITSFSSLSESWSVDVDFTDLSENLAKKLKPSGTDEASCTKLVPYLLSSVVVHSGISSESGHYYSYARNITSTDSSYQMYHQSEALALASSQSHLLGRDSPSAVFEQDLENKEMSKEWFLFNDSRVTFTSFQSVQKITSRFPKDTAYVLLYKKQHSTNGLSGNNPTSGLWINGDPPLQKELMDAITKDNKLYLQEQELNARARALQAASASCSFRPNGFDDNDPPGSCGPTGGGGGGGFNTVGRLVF
Summary of the method: as §1

USP39 = target: T3, USP39 (UniProt Q53GS9)
T3 sequence (whole entry): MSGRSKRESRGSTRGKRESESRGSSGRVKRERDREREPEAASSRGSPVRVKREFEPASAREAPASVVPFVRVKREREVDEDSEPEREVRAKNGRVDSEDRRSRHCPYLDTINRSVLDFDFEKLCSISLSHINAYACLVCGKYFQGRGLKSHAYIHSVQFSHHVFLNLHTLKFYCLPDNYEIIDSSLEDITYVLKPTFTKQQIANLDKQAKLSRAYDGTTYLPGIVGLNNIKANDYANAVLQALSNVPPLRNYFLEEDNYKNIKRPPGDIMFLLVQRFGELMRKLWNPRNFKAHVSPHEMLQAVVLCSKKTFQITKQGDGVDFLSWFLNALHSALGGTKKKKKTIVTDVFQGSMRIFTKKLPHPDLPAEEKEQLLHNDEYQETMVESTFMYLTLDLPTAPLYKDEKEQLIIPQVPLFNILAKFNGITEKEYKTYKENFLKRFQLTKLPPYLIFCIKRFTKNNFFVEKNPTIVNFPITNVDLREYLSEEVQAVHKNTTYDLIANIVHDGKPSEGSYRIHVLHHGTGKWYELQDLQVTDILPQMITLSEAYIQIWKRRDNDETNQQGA
Summary of the method: as §1

USP4 = target: T4, USP4 (UniProt Q13107)
T4 sequence (whole entry): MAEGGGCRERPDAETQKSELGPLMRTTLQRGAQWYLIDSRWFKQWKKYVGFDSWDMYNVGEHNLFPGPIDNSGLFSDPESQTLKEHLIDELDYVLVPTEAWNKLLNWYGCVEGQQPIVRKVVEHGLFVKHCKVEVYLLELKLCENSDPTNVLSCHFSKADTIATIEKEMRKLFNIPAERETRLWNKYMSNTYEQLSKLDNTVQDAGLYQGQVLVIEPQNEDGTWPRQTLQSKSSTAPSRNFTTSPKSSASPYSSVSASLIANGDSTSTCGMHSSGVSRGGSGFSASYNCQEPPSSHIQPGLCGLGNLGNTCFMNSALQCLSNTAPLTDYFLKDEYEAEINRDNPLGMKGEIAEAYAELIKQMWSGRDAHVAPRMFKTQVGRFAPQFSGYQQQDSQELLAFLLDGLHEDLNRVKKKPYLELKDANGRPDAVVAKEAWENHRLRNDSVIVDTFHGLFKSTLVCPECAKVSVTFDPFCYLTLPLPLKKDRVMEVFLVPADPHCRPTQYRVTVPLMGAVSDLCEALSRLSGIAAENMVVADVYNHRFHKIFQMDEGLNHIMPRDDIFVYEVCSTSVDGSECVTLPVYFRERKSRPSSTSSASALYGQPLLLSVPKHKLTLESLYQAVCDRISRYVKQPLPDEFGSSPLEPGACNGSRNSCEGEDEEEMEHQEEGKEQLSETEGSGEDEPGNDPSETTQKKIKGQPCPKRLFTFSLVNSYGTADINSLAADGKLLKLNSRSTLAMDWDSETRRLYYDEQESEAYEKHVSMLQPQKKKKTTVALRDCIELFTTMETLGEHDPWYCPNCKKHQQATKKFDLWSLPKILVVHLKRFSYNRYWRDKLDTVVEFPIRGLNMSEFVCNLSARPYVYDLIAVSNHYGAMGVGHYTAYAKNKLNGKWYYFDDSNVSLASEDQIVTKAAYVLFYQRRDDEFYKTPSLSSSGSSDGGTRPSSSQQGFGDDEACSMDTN
Summary of the method: as §1

Measured: log2 ratio of Biotin-Ahx-Ub-VS probe labelling

Chain of USP34 (Q70CQ2 whole entry, the tested form may be a part): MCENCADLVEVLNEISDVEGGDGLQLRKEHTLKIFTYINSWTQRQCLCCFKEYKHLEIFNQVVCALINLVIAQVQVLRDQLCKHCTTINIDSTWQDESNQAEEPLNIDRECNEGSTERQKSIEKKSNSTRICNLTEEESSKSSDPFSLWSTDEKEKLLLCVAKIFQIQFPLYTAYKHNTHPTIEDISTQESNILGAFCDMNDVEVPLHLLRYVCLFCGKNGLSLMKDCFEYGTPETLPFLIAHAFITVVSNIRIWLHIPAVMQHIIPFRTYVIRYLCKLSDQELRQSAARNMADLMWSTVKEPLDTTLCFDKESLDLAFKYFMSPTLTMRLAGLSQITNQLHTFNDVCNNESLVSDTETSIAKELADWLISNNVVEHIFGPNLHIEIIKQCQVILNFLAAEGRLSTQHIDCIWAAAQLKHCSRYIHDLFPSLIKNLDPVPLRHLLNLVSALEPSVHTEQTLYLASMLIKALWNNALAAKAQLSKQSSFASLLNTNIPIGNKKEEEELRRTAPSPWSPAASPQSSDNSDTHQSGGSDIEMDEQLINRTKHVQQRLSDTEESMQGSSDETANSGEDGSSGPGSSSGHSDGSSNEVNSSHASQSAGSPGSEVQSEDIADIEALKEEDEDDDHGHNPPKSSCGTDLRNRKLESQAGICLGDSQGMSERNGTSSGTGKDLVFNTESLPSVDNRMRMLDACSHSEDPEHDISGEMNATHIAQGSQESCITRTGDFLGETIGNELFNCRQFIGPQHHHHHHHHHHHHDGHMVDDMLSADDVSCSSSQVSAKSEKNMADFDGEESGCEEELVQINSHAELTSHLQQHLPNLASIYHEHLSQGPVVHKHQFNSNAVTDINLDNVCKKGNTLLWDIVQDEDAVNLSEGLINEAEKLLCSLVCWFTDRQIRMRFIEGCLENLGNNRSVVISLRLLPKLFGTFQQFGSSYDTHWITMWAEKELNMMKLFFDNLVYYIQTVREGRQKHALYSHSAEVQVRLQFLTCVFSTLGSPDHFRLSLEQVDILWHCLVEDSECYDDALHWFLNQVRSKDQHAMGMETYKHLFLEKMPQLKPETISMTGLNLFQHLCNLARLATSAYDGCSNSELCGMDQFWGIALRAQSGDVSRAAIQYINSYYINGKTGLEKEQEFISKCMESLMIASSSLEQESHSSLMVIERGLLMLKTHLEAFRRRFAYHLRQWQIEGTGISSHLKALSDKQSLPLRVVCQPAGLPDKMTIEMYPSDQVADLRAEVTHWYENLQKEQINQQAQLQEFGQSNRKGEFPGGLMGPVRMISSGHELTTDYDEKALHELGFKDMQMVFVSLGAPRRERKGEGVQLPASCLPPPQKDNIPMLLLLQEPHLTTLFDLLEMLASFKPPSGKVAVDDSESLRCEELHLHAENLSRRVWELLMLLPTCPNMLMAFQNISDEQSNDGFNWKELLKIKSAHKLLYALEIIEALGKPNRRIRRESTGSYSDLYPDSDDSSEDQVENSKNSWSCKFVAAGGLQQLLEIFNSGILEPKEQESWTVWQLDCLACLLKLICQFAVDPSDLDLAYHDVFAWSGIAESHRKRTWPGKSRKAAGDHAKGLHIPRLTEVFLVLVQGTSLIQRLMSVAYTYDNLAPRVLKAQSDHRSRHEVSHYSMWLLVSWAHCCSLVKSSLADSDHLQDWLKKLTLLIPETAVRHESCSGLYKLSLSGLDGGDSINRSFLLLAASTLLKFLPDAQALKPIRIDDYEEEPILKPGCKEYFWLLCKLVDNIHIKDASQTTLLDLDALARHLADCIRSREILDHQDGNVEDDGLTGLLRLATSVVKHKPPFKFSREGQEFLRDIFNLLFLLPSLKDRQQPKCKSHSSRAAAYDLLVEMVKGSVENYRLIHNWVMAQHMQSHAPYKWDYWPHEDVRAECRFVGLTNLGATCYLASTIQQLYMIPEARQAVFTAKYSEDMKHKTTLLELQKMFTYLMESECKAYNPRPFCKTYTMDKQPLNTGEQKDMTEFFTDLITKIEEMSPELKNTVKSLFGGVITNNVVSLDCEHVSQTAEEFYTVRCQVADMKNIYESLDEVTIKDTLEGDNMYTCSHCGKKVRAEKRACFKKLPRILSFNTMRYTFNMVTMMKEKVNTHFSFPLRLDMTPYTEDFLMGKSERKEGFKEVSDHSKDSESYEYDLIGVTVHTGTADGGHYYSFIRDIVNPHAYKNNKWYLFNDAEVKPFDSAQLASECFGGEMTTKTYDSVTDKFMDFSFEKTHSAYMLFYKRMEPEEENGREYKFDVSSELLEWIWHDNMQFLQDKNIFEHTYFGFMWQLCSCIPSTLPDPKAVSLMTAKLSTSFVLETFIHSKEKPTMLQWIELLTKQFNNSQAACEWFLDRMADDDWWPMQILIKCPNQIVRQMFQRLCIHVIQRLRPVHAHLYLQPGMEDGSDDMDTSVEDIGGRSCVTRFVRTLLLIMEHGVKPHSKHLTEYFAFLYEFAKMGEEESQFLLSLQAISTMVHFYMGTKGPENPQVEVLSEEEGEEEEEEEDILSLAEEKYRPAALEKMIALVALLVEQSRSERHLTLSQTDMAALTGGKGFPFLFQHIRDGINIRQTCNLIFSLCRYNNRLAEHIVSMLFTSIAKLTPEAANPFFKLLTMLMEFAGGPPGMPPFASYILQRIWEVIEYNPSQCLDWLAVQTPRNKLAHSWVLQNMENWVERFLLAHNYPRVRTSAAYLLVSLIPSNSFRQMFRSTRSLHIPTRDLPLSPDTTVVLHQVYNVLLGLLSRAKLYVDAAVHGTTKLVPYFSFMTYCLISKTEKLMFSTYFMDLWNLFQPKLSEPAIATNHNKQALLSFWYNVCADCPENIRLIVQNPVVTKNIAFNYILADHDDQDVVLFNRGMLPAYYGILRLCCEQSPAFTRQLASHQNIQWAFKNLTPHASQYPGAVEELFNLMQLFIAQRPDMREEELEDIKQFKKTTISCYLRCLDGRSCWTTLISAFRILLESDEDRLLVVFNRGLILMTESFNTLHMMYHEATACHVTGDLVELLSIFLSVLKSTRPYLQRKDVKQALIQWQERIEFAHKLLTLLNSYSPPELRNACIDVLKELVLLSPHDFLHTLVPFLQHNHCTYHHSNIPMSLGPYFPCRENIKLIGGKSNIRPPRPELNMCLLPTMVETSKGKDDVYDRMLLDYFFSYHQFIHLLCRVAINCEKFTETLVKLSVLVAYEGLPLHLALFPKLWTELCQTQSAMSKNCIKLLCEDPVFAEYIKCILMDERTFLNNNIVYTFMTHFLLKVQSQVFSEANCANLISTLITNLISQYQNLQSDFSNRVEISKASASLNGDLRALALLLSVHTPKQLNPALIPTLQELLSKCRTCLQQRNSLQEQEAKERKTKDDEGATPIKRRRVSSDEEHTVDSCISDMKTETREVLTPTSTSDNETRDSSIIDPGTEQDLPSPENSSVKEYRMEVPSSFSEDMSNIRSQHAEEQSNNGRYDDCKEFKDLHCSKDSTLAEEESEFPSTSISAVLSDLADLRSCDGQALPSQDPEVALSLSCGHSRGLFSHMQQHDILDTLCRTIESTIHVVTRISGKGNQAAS

Cc1cccc(N2CCC(NC(=O)CCl)C2=O)c1 (stereo not given)
inactive: USP34 0.0479 | USP36 -0.0247 | USP38 -0.169 | USP39 -0.32 | USP4 -0.134
